The record followed here is PubChem BioAssay (EPA / NIEHS).

Where “and” joins values, the source holds several entries; their conditions need not be identical. Equal values may be shown once. Inconclusive results are not listed. Calls of active or inactive are those of the source. Rule for the calls, unless noted: active = hit-call score of the fitted dose curve at least 0.9, where 1 is the maximum; inactive = score below 0.9.

Assay [1] is described as follows: IUF_NPC2a_radial_glia_migration_120hr: Leibniz Research Institute for Environmental Medicine (IUF) 120-hour Neural Progenitor Cell Migration Assay for Radial Glia Migration (NPC2a) (AID 2284298). The gist of the method: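 Hoechst-stained nuclei imaged at 120 h; algorithm maps sphere core by densest nuclei, sets migration edge at density threshold, gives radial glia migration distance (um) per well vs DMSO. hNPC spheres (0.3 mm), PDL/laminin, DMEM/F12 3:1 + 1% N2.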

The nature of assay [2]: IUF_NPC2a_radial_glia_migration_72hr: Leibniz Research Institute for Environmental Medicine (IUF) 72-hour Neural Progenitor Cell Migration Assay for Radial Glia Migration (NPC2a) (AID 2284299). The gist of the method:
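Primary hNPC spheres, fetal brain GW 16-19, on PDL/laminin; DMEM/F12 3:1 + 1% N2. Compound dosed day 0, 7 conc. + SC, half-medium refresh day 3. 72 h brightfield, migration distance core-to-front (um), 4 directions averaged.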

A short description of assay [3]: IUF_NPC2b_neuronal_migration_120hr: Leibniz Research Institute for Environmental Medicine (IUF) 120-hour Neural Progenitor Cell Migration Assay for Neuron Migration (NPC2b) (AID 2284300). An outline of the steps:
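hNPC spheres, PDL/laminin, DMEM:F12 3:1 + 1% N2, 37C/5% CO2; 7 concentrations + solvent control (DMSO ≤0.1%), 5 d exposure, half-feed day 3. Fix 120 h, TUBB3 ICC, HCI: mean neuron migration distance ÷ glia distance.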

Assay [4] can be described thus: IUF_NPC3_neuronal_differentiation_120hr: Leibniz Research Institute for Environmental Medicine (IUF) 120-hour Neuronal Differentiation Assay (NPC3) (AID 2284301). The gist of the method: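 Single 0.3 mm neurospheres from human fetal cortex were plated in differentiation medium containing test compound. Medium was half-replaced on day 3. After 120 h cells were fixed, immunostained and imaged, and neuronal fraction was scored against DMSO control.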

The nature of assay [5]: IUF_NPC4_neurite_length_120hr: Leibniz Research Institute for Environmental Medicine (IUF) 120-hour Neuronal Morphology Assay for Neurite Length (NPC4) (AID 2284302). The gist of the method:
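Read-out is mean neurite length in µm of TUBB3-positive neurons, skeletonized from high-content fluorescence images after 120 h. Single 0.3 mm primary human neural progenitor spheres differentiated on poly-D-lysine/laminin under continuous compound exposure; DMSO was baseline.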

Assay [6] is described as follows: IUF_NPC4_neurite_area_120hr: Leibniz Research Institute for Environmental Medicine (IUF) 120-hour Neuronal Morphology Assay for Neurite Area (NPC4) (AID 2284305; active = hit-call score of the fitted dose curve at least 0.9, where 1 is the maximum). The gist of the method:
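Neurite area is read out as the mean pixel area, excluding nuclei, of skeletonized TUBB3-positive neurons imaged after 120 h. Primary human neural progenitor spheres differentiated on poly-D-lysine/laminin with compound present from day 0. Activity was referenced to DMSO controls.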

A short description of assay [7]: IUF_NPC2-5_cytotoxicity_72hr: Cytotoxicity Assessment at 72 hours in the Leibniz Research Institute for Environmental Medicine (IUF) Neural Progenitor Cell Migration and Differentiation Assay for Cytotoxicity (NPC2-5) (AID 2284306; active = hit-call score of the fitted dose curve at least 0.9, where 1 is the maximum;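 note: LDH release into supernatant measured by resorufin fluorescence marking membrane damage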). An outline of the steps: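 Membrane integrity loss was scored from fluorescence (RFU) of resorufin generated by LDH in culture supernatant, 72 h after dosing. Differentiating human progenitor spheres received seven serial compound concentrations alongside a solvent control.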

A short description of assay [8]: IUF_NPC2-5_cytotoxicity_120hr: Cytotoxicity Assessment at 120 hours in the Leibniz Research Institute for Environmental Medicine (IUF) Neural Progenitor Cell Migration and Differentiation Assay (NPC2-5) (AID 2284307; active = hit-call score of the fitted dose curve at least 0.9, where 1 is the maximum;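 note: LDH released into supernatant as membrane damage marker via resorufin fluorescence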). An outline of the steps:
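hNPC spheres on PDL/laminin, N2 medium, 37C; 7 concs + solvent control, DMSO ≤0.1%; 5-day exposure, half medium changed day 3. LDH in supernatant at 120 h, resazurin→resorufin fluorescence, gain-of-signal.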

The nature of assay [9]: IUF_NPC2-5_cell_number_120hr: Cell Number Assessment at 120 hours in the Leibniz Research Institute for Environmental Medicine (IUF) Neural Progenitor Cell Migration and Differentiation Assay (NPC2-5) (AID 2284308).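 Note: count of Hoechst-stained nuclei in migration zone around plated human neural progenitor spheres.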 The gist of the method: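 Hoechst-stained nuclei within the migration area were counted by automated high content imaging after 120 h. Single hNPC spheres differentiated on poly-D-lysine/laminin in DMEM/F12 (3:1) with 1% N2, compound present throughout, DMSO ≤0.1%.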

Assay [10] can be described thus: IUF_NPC2-5_viability_120hr: Viability Assessment at 120 hours in the Leibniz Research Institute for Environmental Medicine (IUF) Neural Progenitor Cell Migration and Differentiation Assay (NPC2-5) (AID 2284312). An outline of the steps: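 Alamar blue resorufin fluorescence read after 5 days of differentiation, with compound present from day 0 and replenished at day 3. Primary hNPC spheres on laminin-coated plates, 37C; seven concentrations plus solvent control, fitted against DMSO.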

Assay [11] in a line: IUF_NPC1_cytotoxicity_72hr: Cytotoxicity Assessment at 72 hours in the Leibniz Research Institute for Environmental Medicine (IUF) Neural Progenitor Cell Proliferation Assay (NPC1) (AID 2284332; active = hit-call score of the fitted dose curve at least 0.9, where 1 is the maximum;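 note: rising LDH signal means more cytotoxicity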). An outline of the steps:
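Spheres of primary human neural progenitors are plated one per well on day 0 in growth-factor medium and dosed at once. After three days at 37C, supernatant LDH is measured fluorimetrically via resazurin reduction.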

A further assay has as its system SERPINA7 (gene 6906). The assay is described as follows: CCTE_GLTED_hTBG: CCTE's human Thyroxine-binding Globulin (TBG) Inhibition Assay, Great Lakes Toxicology and Ecology Division (GLTED) Lab (AID 2284343; active = hit-call score of the fitted dose curve at least 0.9, where 1 is the maximum;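 note: active chemicals lower fluorescence versus DMSO baseline by displacing probe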). An outline of the steps:
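hTBG + test chem, 2 h; ANSA probe displacement; fluorescence readout ex380/em475; DMSO = neg ctrl/baseline; cell-free.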

The next assay concerns TTR (gene 7276). The assay is described as follows: CCTE_GLTED_hTTR_0.125uM: CCTE's human Transthyretin (hTTR) Inhibition Assay, with 0.125uM TTR, Great Lakes Toxicology and Ecology Division (GLTED) Lab (AID 2284431).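 Note: hits lower the fluorescence signal relative to DMSO baseline.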 An outline of the steps: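 TTR 0.125uM + test chemical, 2 h; ANSA probe displacement; ex 380/em 475 fluorescence; signal loss vs DMSO control.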
Assay [12] has as its target D(1A) dopamine receptor (Homo sapiens) (UniProt P21728). The assay is described as follows: NVS_GPCR_hDRD1: NovaScreen (NVS) G Protein-Coupled Receptor Assay for human Dopamine Receptor D1 (DRD1) (AID 2283269; active = hit-call score of the fitted dose curve at least 0.9, where 1 is the maximum). The gist of the method:
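Cell-free radioligand binding to human DRD1 from HEK293 membranes, read 1 h after dosing by filter-based scintillation counting. Loss of signal versus DMSO baseline marks displacement. Primary screen at 25 uM single concentration in duplicate; actives followed up in concentration series.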

The subject of assay [13] is Sodium/Iodide Symporter (NIS), SLC5A5 (gene 6528). The assay is described as follows: CPHEA_Stoker_NIS_Inhibition_RAIU: CPHEA's Radioactive Iodide Uptake (RAIU) Assay for Sodium/Iodide Symporter (NIS) Inhibition, Stoker and Laws Labs (AID 2283841; active = hit-call score of the fitted dose curve at least 0.9, where 1 is the maximum). An outline of the steps:
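HEK293T cells stably expressing human NIS (hNIS-HEK293T-EPA) were exposed to test chemicals at 0.001–100uM (0.5% final DMSO) with 125I at a final 329pM in HBSS/10mM HEPES pH 7.4. After 2 hours at room temperature and ice-cold washes, intracellular 125I was counted as CPM and normalized to DMSO wells.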

Read-out in assay [14]: Monocyte Chemoattractant Protein-1 (MCP1), CCL2 (gene 6347)
The assay is described as follows: BSK_IMphg_MCP1: BioMAP Diversity Plus: IMphg Assay for Monocyte Chemoattractant Protein-1 (MCP1) Biomarker Activity (AID 2284253). As to conditions: primary human endothelial cells with macrophages. The gist of the method: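 Human venular endothelial cells co-cultured with macrophages; MCP-1 measured by ELISA 24 hours post-dose and fitted against DMSO. Cytotoxicity monitored by SRB total-protein staining in parallel cultures.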

Read-out in assay [15]: Macrophage Inflammatory Protein-1 Alpha (MIP1a), CCL3 (gene 6348)
Kind of assay: BSK_IMphg_MIP1a: BioMAP Diversity Plus: IMphg Assay for Macrophage Inflammatory Protein-1 Alpha (MIP1a) Biomarker Activity (AID 2284255). As to conditions: primary human endothelial cells with macrophages. The gist of the method: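 Co-culture of human venular endothelial cells and macrophages exposed to compounds for 24 h; MIP-1a measured by ELISA relative to DMSO. Cytotoxicity assessed in parallel cultures by sulforhodamine B total-protein staining at 560 nm.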

Read-out in a further assay: CD69, CD69 (gene 969)
Kind of assay: BSK_IMphg_CD69: BioMAP Diversity Plus: IMphg Assay for CD69 Biomarker Activity (AID 2284257). As to conditions: primary human endothelial cells with macrophages. The gist of the method: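 Human venular endothelial cells co-cultured with macrophages; CD69 quantified by ELISA 24 h after compound addition. Activity fitted in the positive direction relative to DMSO baseline; cytotoxicity tracked in parallel cultures via SRB total-protein staining.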

Read-out in assay [16]: Eotaxin 3, CCL26 (gene 10344)
The assay is described as follows: BSK_BF4T_Eotaxin3: BioMAP Diversity Plus: BF4T Assay for Eotaxin 3 Biomarker Activity (AID 2284258). As to conditions: primary human bronchial epithelial cells with fibroblasts. An outline of the steps:
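Co-culture of human bronchial epithelial cells and dermal fibroblasts, exposed to chemicals for 24 h versus DMSO. Eotaxin-3 quantified by ELISA; cytotoxicity checked in parallel cultures by sulforhodamine B total-protein staining.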

Read-out in assay [17]: Monocyte Chemoattractant Protein-1 (MCP1), CCL2 (gene 6347)
The assay is described as follows: BSK_BF4T_MCP1: BioMAP Diversity Plus: BF4T Assay for Monocyte Chemoattractant Protein-1 (MCP1) Biomarker Activity (AID 2284259). As to conditions: primary human bronchial epithelial cells with fibroblasts. The gist of the method: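 Co-culture of bronchial epithelial cells and dermal fibroblasts dosed with chemical; MCP-1 measured by ELISA 24 h later. Activity fitted in positive direction versus DMSO; cytotoxicity checked by SRB staining in parallel cultures.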

Chain of D(1A) dopamine receptor (Homo sapiens) (P21728 whole entry, looked up): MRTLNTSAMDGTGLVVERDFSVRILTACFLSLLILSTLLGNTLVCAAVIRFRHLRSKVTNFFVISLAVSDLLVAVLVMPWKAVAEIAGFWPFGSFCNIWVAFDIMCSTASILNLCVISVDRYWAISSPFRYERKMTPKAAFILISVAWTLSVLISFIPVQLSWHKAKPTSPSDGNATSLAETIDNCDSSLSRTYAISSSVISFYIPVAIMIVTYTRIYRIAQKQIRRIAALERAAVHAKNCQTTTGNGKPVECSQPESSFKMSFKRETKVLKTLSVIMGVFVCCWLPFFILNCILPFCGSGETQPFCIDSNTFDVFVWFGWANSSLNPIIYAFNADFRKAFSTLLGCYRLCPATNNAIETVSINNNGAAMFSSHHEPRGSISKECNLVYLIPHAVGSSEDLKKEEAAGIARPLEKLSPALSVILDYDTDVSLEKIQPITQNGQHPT

`Oc1cccc2ccccc12`: the outcome in assay [1], in assay [2], in assay [3], in assay [4], in assay [5] and in assay [6] was inactive. Besides, the call in [7], in [9], in assay [10] and in assay [11] was inactive. For the same compound, the AC50 in [8] was 0.216 µM (active); with SERPINA7 (gene 6906), 4.58 µM (active); in the assay on TTR (gene 7276), 3.07 µM (active).
Turning to `CC(=[OH+])/C=C(/C)[O-].CC(=[OH+])/C=C(/C)[O-].CC(=[OH+])/C=C(/C)[O-].[Fe]`, in [12], the call was inactive.
Turning to `OC(C(F)(F)F)(C(F)(F)F)C(O)(C(F)(F)F)C(F)(F)F`, the outcome in assay [13] and in assay [17] was inactive. In addition, the AC50 was 22.4 µM (active) and 22.6 µM (active) in assay [14]; 7.09 µM (active) and 53.2 µM (active) in assay [15]; 18.7 µM (active) and 24.2 µM (active) in the assay with CD69, CD69 (gene 969); 15.7 µM (active) and 8.93 µM (active) in [16].
